Data from PubChem BioAssay (NCI).
The panel holds about 79,000 compounds, 15% with a hit somewhere; the sample as a whole holds those more often. Unmarked numbers belong to inactive results. Activity calls are given as the source filed them. No stated cut-off is given here; in the data, active means growth inhibition above about 70%; inactive means the rest. Where a SMILES comes first, the peptide text is derived from it.

Tests used:
[1] = NCI Yeast Anticancer Drug Screen. Data for the rad50 strain (AID 155);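 further: 0% = growth of vehicle-only cultures of the same strain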; settings: S. cerevisiae rad50 strain growth inhibition, active compounds read high; at 50.0 µM unless noted
Outline: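 A DNA repair-deficient yeast mutant serves as the test organism; compound-induced growth inhibition is calculated against vehicle-treated cells.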

[2] = NCI Yeast Anticancer Drug Screen. Data for the mec2-1 strain (AID 157); settings: S. cerevisiae mec2-1 strain, active compounds read high; at 50.0 µM unless noted
Outline: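 Vehicle-treated cultures served as reference for growth inhibition of compound-exposed mec2-1 yeast.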

[3] = NCI Yeast Anticancer Drug Screen. Data for the sgs1 mgt1 strain (AID 161);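 further: 0% = growth of cultures given vehicle only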; settings: S. cerevisiae sgs1 mgt1 strain, active compounds read high; at 50.0 µM unless noted
Outline: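 Genetically altered yeast, compound exposure, growth inhibition relative to vehicle.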

[4] = NCI Yeast Anticancer Drug Screen. Data for the cln2 rad14 strain (AID 165);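 further: 0% = growth equal to vehicle treated cultures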; settings: S. cerevisiae cln2 rad14 strain, active compounds read high; at 50.0 µM unless noted
Outline: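 Each compound was tested on cln2 rad14 yeast. Inhibition of growth was calculated against vehicle-exposed controls.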

[5] = NCI Yeast Anticancer Drug Screen. Data for the bub3 strain (AID 167); settings: S. cerevisiae bub3 mutant strain, active compounds read high; at 50.0 µM unless noted
Outline: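 Inhibition values come from growth of compound-treated mutant yeast normalised to vehicle-treated controls.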

[6] = NCI Yeast Anticancer Drug Screen. Data for the mlh1 rad18 strain (AID 175); settings: S. cerevisiae mlh1 rad18 strain growth inhibition, active compounds read high; at 50.0 µM unless noted
Outline: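 Vehicle-treated cultures served as the reference for growth inhibition in a yeast strain carrying DNA damage repair alterations exposed to each compound.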

| SMILES | growth inhibition [1] | growth inhibition [2] | growth inhibition [3] | growth inhibition [4] | growth inhibition [5] | growth inhibition [6] |
| --- | --- | --- | --- | --- | --- | --- |
| CCOC(=O)c1[nH]c(-c2[nH]c(-c3[nH]c(-c4[nH]c(C(=O)OCC)c(C)c4C(=O)OCC)c(C(=O)OCC)c3C)c(C)c2C(=O)OCC)c(C(=O)OCC)c1C | -24.7% | -16% | -21.3% | 6.85% | -14.1% | -74% |
| S=c1[nH]c2ccccc2c(=S)n1CN1CCCCC1 | -26.6% | -27.4% | -15.3% | -13.1% | 4.6% | -11.9% |
| CS(=O)(=O)c1ccc(/C(=N/N)c2ccccc2)cc1 | 1.65% | 9.65% | 9.2% | 28.2% | 13.5% | 17.4% |
| NC1=NC(=O)/C(=C/c2ccccc2[N+](=O)[O-])C(N)=N1 | -26.9% | -0.05% | 10.8% | 4.8% | -5.6% | 24.1% |
| Cc1ccc(C)c(NS(=O)(=O)c2ccc(Cl)cc2)c1 | 98.9% (active) | 99.2% (active) | 99.1% (active) | 99.3% (active) | 98.8% (active) | 99.2% (active) |
| O=CC(O)C(O)C(O)C(O)C(O)C(O)CO (stereo not given) | 16% | 10.7% | 28.1% | -1.55% | 5.9% | 19.6% |
| C/C(=N\O)C(=O)c1ccc(C)cc1 | -0.05% | -12.7% | 2.2% | -30.6% | -22.7% | -8.7% |
| O=P(O)(O)OP(=O)(O)O | -15.3% | -15.1% | -2.4% | -12.1% | -54.6% | 25.8% |
| O=COCCCOCCCOc1ccccc1 | 14.3% | -11.8% | -9.35% | -37.4% | -5.6% | 28.4% |
| CCOC(=O)C1SC(=Nc2ccccc2)N=C1C (stereo not given) | 11.3% | -11.7% | 28.1% | -4.15% | -19.6% | -4.5% |
| CCCCCCC(C)OB(OC(C)CCCCCC)OC(C)CCCCCC (stereo not given) | -27.6% | -49% | -0.8% | 13.8% | -41.4% | -0.85% |
| O=[N+]([O-])c1ccc(-n2nnc(C3=NCCCN3)c2-c2ccc(Cl)cc2)cc1 | -11.3% | -8.1% | -5.75% | 8.6% | 5.55% | -19.6% |
| CCOc1ccc([N+](=O)[O-])cc1[N+](=O)[O-] | 43.3% | 2.1% | -11.3% | -55.5% | -25.6% | -2.6% |
| NC(=O)c1ccc(F)cc1 | -42.3% | -29.6% | -7.7% | -16.1% | -18.2% | -10.5% |
| CC(=O)N(C(C)=O)N1C(=O)CSC1=S | -11.1% | -35% | -21.8% | -3.4% | 17.4% | -7.2% |
| CCOC(=O)c1ccc(N/C(C)=C/C(=O)OC)cc1 | 3.45% | -8.4% | 11.2% | -20.7% | 1.95% | 3.55% |
| O=C1C=CC(=O)C(CNc2ccc(C(=O)OCc3ccccc3)cc2)=C1 | 23.6% | 8.75% | -28.9% | -30.6% | -42.9% | -3.1% |
| Cc1nc(Nc2cccc(Cl)c2)c2cnn(-c3ccc(Cl)cc3)c2n1 | -2.5% | -0.25% | 1.1% | -41.4% | -0.45% | -4.35% |
| O=C(Nc1ccc(F)cc1)N1CCOCC1 | 1.65% | -25% | 4.3% | 9.6% | 6.8% | -9.4% |
| CCOC(=O)[C@]12C3C=CC(C3)C1C(=O)C1OC12 (stereo not given in full) | -29% | -26.8% | -19.3% | -0.5% | -26.6% | -45.1% |

| SMILES | growth inhibition [1] | growth inhibition [2] | growth inhibition [3] | growth inhibition [4] | growth inhibition [5] | growth inhibition [6] |
| --- | --- | --- | --- | --- | --- | --- |
| N/N=C1\C(=O)N(C2CCCCCC2)C(=O)C1C(=O)NC1CCCCCC1 (stereo not given) | -13.3% | -32.6% | -7.2% | -68.7% | -18.8% | -26.2% |
| Cc1cc([N+](=O)[O-])cc(Br)c1N | 23.1% | 11.1% | -1.6% | 3.25% | 0.25% | 25.4% |
| O=C(CCCn1ccnc1[N+](=O)[O-])NCCn1cnc([N+](=O)[O-])n1 | 7% | 17.2% | -6.05% | -6.2% | -4.8% | -16.1% |
| Cc1ccc(/C=C/C(=O)C(C)CN(C)C)cc1C (stereo not given) | -1% | -15.4% | 26.1% | 0.95% | 0.3% | 9.65% |
| COc1cc2c(cc1C(C)c1ccc(Cl)cc1)OCO2 (stereo not given) | 12.8% | -1.55% | -1.6% | 21% | 20.2% | 4.9% |
| O=C(OC(C1COCO1)C(O)C1COCO1)c1ccccc1 (stereo not given) | 5.65% | -8.85% | 9.05% | -1.85% | 28.4% | 17.4% |
| CCN(CCOC)C(C)=O | 2.15% | 2.25% | 17.6% | -1.75% | -0.45% | -3.05% |
| CCOC(=O)c1ccc(NCc2ccc(CNc3ccc(C(=O)OCC)cc3)cc2)cc1 | -35.4% | -18.2% | -36.2% | -11.8% | -21.4% | -27% |
| Cc1nn2c(nnn2CCO)c1-c1ccccc1 | 10.7% | -5.65% | -15% | -10.6% | -25.4% | 15.8% |
| O=C1C2=C(C(=O)C3=C1C1CCC3C1)C1CCC2C1 | 4.1% | -34.1% | -11.7% | -15.2% | -5.25% | 0.7% |
| COc1cc(OC)c(-c2cc(=O)c3c(OC)c(OC)c(OC)c(OC)c3o2)cc1OC | -2.95% | -3.8% | -2.8% | -44% | 36.2% | -21.1% |
| C/C(CCc1ccccc1)=N\NC(N)=S | 7.1% | 0.95% | 9.55% | -35.1% | -5.5% | 10.3% |
| OCCCNCc1ccccn1 | 7.25% | -13.7% | -20.4% | 22.2% | -12.2% | -16.6% |
| CCc1cccc(C(C)C)c1NC(=O)C(=O)Nn1c(=S)[nH]c2ccccc2c1=O | -7.15% | -23.1% | -10.2% | 2.75% | -17.2% | -12.6% |
| NC(=O)C1CCCN1C(=O)C(N)Cc1ccccc1 (stereo not drawn) (H-Phe-Pro-NH2; configuration not given here) | -26.9% | -44.1% | -21.1% | 5.7% | 4.7% | -9.05% |
| C1COC2(OC1)OCCCO2 | -14.8% | 1.35% | -7.85% | -71.5% | 8.75% | 3.05% |
| CCCNCCC | 2.1% | -5.4% | 14.5% | -12.4% | 4.2% | 1.65% |
| CCOC(OCC)c1cc(=O)[nH]c(NC(C)=O)n1 | -1.15% | 0.05% | 10% | -11.9% | -1.25% | 5.4% |
| CCOC(=O)C(Cc1ccc(Cl)cc1)(NC(C)=O)C(=O)OCC | -1.25% | -13.6% | -4.25% | -23.9% | 14.4% | -10.4% |
| O=[N+]([O-])c1ccc(N=Cc2ccc(N(CCF)CCF)cc2)cc1 | 6.9% | 15.9% | 16.1% | -60% | -9.2% | 10.9% |
